From PubChem BioAssay AID488890 (Southern Research Specialized Biocontainment Screening …, 2010)
Out of some 320,000 compounds screened, about 1,300 (0.41%) were called active. About 3% were inconclusive and are not listed. How the calls were made is not given here. The list is a sample of the results. Entries with a potency or affinity are not part of this list.

Assay: growth inhibition of non-replicating M. tuberculosis (AID 488890);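 further: plate controls were DMSO cells for no effect and high antibiotic wells for full effect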
Details: Mycobacterium tuberculosis non-replicating, at 25 µM, stronger effect = higher value

In order of rising inhibition:
1. CN1c2ccsc2/C(=N/NC(=O)c2c(F)cccc2F)CS1(=O)=O  -25.7%
2. O=C(N/N=C/c1ccc2nccnc2c1)c1cccc([N+](=O)[O-])c1  -21.3%
3. Cc1cccc(N2CCN(C(=O)Cn3nc(C)n4cccc4c3=O)CC2C)c1 (stereo not given)  -17.1%
4. CCCCC(CCC(=O)Nc1ccn(-c2ccccc2)n1)C(=O)O (stereo not given)  -15.5%
5. COc1ccc(NC(=O)CN2CCN(C(=O)C3CCCO3)CC2)c(OC)c1 (stereo not given)  -13.5%
6. COc1cc(OC)cc(C(=O)N[C@H](C(=O)OCC(N)=O)C(C)C)c1  -12.8%
7. COc1ccc2ccccc2c1/C=N/Nc1ccc(Cl)c(C(=O)O)c1  -12.5%
8. Cc1cc(C)c2c(=O)n(CC(=O)N3CCC(N4CCCCC4)CC3)sc2n1  -11.9%
9. Cc1ccccc1NC(=O)C1C2C=CC(C3CC23)C1C(=O)O (stereo not given)  -10.4%
10. Cc1nnc(C)n1N  -10.3%
11. O=[N+]([O-])c1ccc(-n2nnnc2-c2ccccc2)cc1  -9.53%
12. NS(=O)(=O)c1ccc(CNC(=O)c2ccc3c(c2)OCO3)cc1  -8.29%
13. CC(=O)Nc1ccc2c(c1)C(=O)N(C1CCCCC1)C2=O  -7.24%
14. Cc1ccc(NC(=O)C(C)SCc2nc3sc(C)c(C)c3c(=O)[nH]2)nc1 (stereo not given)  -7.05%
15. Cc1ccc(NC(=O)c2ccc3snnc3c2)cc1C  -6.47%
16. COc1ccc2c(Cl)c(C(=O)N/N=C/c3c(C)[nH]c4ccccc34)sc2c1  -5.52%
17. CNC(=S)NNc1nc(N2CCOCC2)nc(N2CCOCC2)n1  -5%
18. COc1ccc(CN2CCNC(=O)C2CC(=O)N(C)Cc2nccn2C)cc1OC (stereo not given)  -4.39%
19. Cc1ccc(C)c2[nH]c(=O)c(CCNC(=O)c3ccc(Br)o3)cc12  -3.61%
20. CC(C)(C)OCC1CO1 (stereo not given)  -2.36%
21. COc1ccc(OCCNc2cc(Cl)ccc2[N+](=O)[O-])cc1  -1.86%
22. O=C(CCN1CCN(C/C=C/c2ccccc2)CC1)Nc1ccccc1F  -1.04%
23. O=[N+]([O-])c1cccc(-c2nnnn2-c2cccc(F)c2)c1  -0.82%
24. COc1ccc2[nH]c(=O)c(C(=O)O)cc2c1  -0.72%
25. CC1CCC2C(=O)N(c3cccc(C(=O)Nc4ccc(F)cc4)c3)C(=O)C2C1 (stereo not given)  0.0133%
26. Cc1ccccc1SCC(=O)Nc1ccc(N2CCOCC2)cc1  0.16%
27. O=C(O)c1cc(N/N=C/c2c(O)ccc3ccccc23)ccc1Cl  0.25%
28. Cc1cccc(N2C(=O)/C(=C/c3ccccn3)SC2=S)c1  0.34%
29. COCCCn1nnnc1SCC(=O)N1c2ccccc2CC1C (stereo not given)  0.95%
30. CC(=O)Nc1ccc(S(=O)(=O)N2CCSC2C(=O)O)cc1 (stereo not given)  1.73%
31. CCCC(=O)N/N=C1\CS(=O)(=O)N(C)c2ccsc21  1.81%
32. CCNC(=O)N(C)C[C@H]1N[C@@](C)(C(=O)OC)[C@H]2C(=O)N(C)C(=O)[C@@H]12  2.38%
33. CCCNC(=O)Cn1sc2nc(C)cc(C)c2c1=O  2.63%
34. COc1nc(OC)nc(Oc2ccc(Cl)cc2[N+](=O)[O-])n1  2.78%
35. Cc1c(Cl)cccc1NC(=O)Cn1cc(C(F)(F)F)cc(Cl)c1=O  3.98%
36. Cc1c(Cl)cccc1NC(=O)Cn1cccc1  4.11%
37. CCc1ccccc1OCCCN1CCCC1  4.44%
38. Cc1cc(C)c2c(=O)n(CC(=O)NC3CCCC3)sc2n1  6.3%
39. C[C@H](NC(=O)[C@@H]1Cc2ccccc2CN1C(=O)OC(C)(C)C)C(=O)NCC1CCCO1 (stereo not given in full)  6.8%
40. COc1ccc(C(C)=O)cc1CSc1nc(C)cc(C)n1  6.97%
41. O=C(N/N=C/c1ccccn1)c1ccc(NC(=O)c2cccc([N+](=O)[O-])c2)cc1  7.23%
42. Cc1ccc(NC(=O)CCC(=O)N/N=C/c2ccc([N+](=O)[O-])o2)cc1C  8.35%
43. CC(C)[C@H](NC(=O)C1CCN(S(=O)(=O)c2ccc(F)cc2)CC1)C(=O)NCc1ccco1  8.72%
44. Cc1cc(-n2cnnn2)ccc1C(C)C  9.21%
45. CC(C)C(c1nnnn1Cc1ccccc1)N1CCc2ccccc2C1 (stereo not given)  11%
46. Nc1nc2ccccc2n1CCOc1ccc(F)cc1  11%
47. Cc1cc(C)c[n+](CC(=O)c2ccc(C)c([N+](=O)[O-])c2)c1  11.3%
48. Cc1ccc(NC(=O)C2CCN(C(=O)c3ccc(Cl)cc3)CC2)nc1  11.3%
49. CCc1nc2ccccc2n1CC(=O)N1CCN(S(=O)(=O)c2cccc(C(F)(F)F)c2)CC1  11.4%
50. CC(=O)Nc1nc2ccccc2n1CCN(C)C  14.6%
51. Cc1ccc(NC(=O)C2=C(O)c3sccc3N(C)S2(=O)=O)cc1  18.9%
52. O=C(COC(=O)c1ccc2ncsc2c1)NCc1ccccc1Cl  19.4%
53. O=C(O)C(Br)CBr (stereo not given)  20.6%
54. COc1ccc(Cl)cc1NC(=O)CN(C)C(=O)/C=C/c1ccco1  25.2%
55. CCCOc1ccc(CCC(=O)N/N=C/c2ccncc2)cc1  25.7%
56. COc1ccc(CCNC(=O)COc2ccc(-c3ccc(C)cc3)cc2)cc1OC  25.9%
57. CCN(CC)S(=O)(=O)c1ccc(Oc2ccccc2)cc1  30.3%
58. O=C(O)c1ccc(NCc2nc3ccccc3n2CCOc2ccccc2Cl)cc1  30.7%
59. C/C(=N\Nc1ccc(Cl)cc1)c1ccncc1  31.7%
60. COc1ccccc1Nc1nn2c(=O)c3ccc(C(=O)N4CCC(C)CC4)cc3nc2s1  33.4%
61. Cc1ccc(OCC(=O)N/N=C/c2ccco2)cc1  36.5%
62. CCOc1ccc(OCCC(=O)OCC(=O)N2CCN(S(=O)(=O)c3ccc(Cl)cc3)CC2)cc1  40.6%
63. O=S(=O)(Nc1ccc(Nc2ccccc2)cc1)c1ccc(F)cc1  45.8%
64. Cn1c(-c2ccc(Cl)cc2)cnc1N  52.6%
65. Nc1cccn2c(-c3ccc(Cl)c(Cl)c3)cnc12  54.7%
66. Cc1cccc(C(=O)N/N=C2\CS(=O)(=O)N(C)c3ccsc32)c1  56.1%
67. CCCOc1ccc(CCC(=O)N/N=C/c2ccco2)cc1  64.4%
68. O=C(NC1CCCc2ccccc21)c1ccc(Cl)nc1 (stereo not given)  72.1%
69. O=C(N/N=C/c1ccccn1)c1ccc([N+](=O)[O-])cc1Cl  74.4%
70. O=C(Nc1ccc(Cl)c(Cl)c1)Nc1ccc(Br)cc1F  75.2%
71. O=C(N/N=C/c1ccccn1)c1ccncc1  75.3%
72. O=C(NC1CCOc2ccccc21)c1ccccn1 (stereo not given)  75.5%
73. CCCC(=O)Nc1ccc(C(=O)N/N=C/c2ccc([N+](=O)[O-])o2)cc1  77.6%
74. Cc1ccccc1OCC(=O)N/N=C/c1ccc([N+](=O)[O-])o1  78.1%
75. Nc1nc2ccccc2n1CCOc1ccc(Cl)cc1  79%
